In the library only some 4% were active in any assay of this set; here they are far more common.
KKLEB cytotox: counter-screen for CF NF-kB inhibitors: cytotoxicity | KKLEB CF airway cells viability, ATPlite luminescence, overnight; hits give low values; cells stimulated with P. aeruginosa culture filtrate | activity change (cytotoxicity), % at 5 µM | 360,000 compounds, 0.36% hits | AID 602141;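 active = corrected activity change at or below -50% at 5 µM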
HIF-2a inh: inhibitors of HIF-2a; inhibition, % at 18.8 µM; 360,000 compounds, 0.72% hits; AID 624352; 786-0 RCC cells HIF-2a reporter, luciferase luminescence, overnight;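 active = inhibition of the luminescence signal of 40% or more relative to plate controls, in a single-dose primary screen at 18.75 µM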
TWEAK Fn14 block: TWEAK-Fn14 signaling inhibition; TWEAK-stimulated Fn14 reporter cells, luciferase luminescence, 8 h; inhibition, % at 10 µM; 360,000 compounds, 2% hits; AID 1159606; in the data active = inhibition above about 50%
CF NFkB inh: inhibitors of cystic fibrosis induced NF-kB. KKLEB NF-kB-GFP reporter, PAF-induced, GFP fluorescence overnight. inhibition, % at 5 µM. 360,000 compounds, 0.86% hits;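 active = at least 50% inhibition at 5 µM, scaled per plate between neutral and stimulator controls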;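 also: PAF is a Pseudomonas aeruginosa culture filtrate used as stimulus; plate controls were PAF-stimulated DMSO wells for no effect and unstimulated DMSO wells for full effect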
TROY NFkB inh: blocks TROY-dependent signaling in reporter cells; 360,000 compounds, 0.98% hits; Q293 LMP1-TROYcd NF-kB luciferase reporter, 4 h; inhibition, % at 10 µM;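 active = compounds whose plate-normalised and pattern-corrected inhibition of the luciferase reporter signal at the single screening dose is 50% or more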
Peg3 prom inh: reduces Peg3 promoter-driven luciferase expression in HeLa; AID 588405; 360,000 compounds, 1.7% hits; HeLa PEG-Prom luciferase reporter, luminescence, overnight; inhibition, % at 20 µM;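 active = inhibition of at least 50% at 20 µM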
CF NFkB conf: confirmation of cystic fibrosis induced NF-kB inhibitors; shares compounds with CF NFkB inh; KKLEB CF airway cells, PAF-induced NF-kB-GFP fluorescence, overnight; inhibition, % at 5 µM; 1,300 compounds, 64% hits; in the data active = inhibition above about 40%;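 also: stimulus PAF is a Pseudomonas aeruginosa filtrate and not platelet activating factor; plate controls were DMSO wells with stimulus for no effect and unstimulated DMSO wells for full effect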
Mdm2 MdmX conf: confirmation of inhibitors of human Mdm2/MdmX interaction, set 2; shares compounds with HIF-2a inh; SaOS-2 split-luciferase Mdm2/MdmX complementation, luminescence; inhibition, % at 8 µM; 740 compounds, 99% hits; AID 504601;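 active = mean inhibition of the luminescence signal across two replicates at or above 26 percent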
Target sequence (O15151 whole entry, looked up): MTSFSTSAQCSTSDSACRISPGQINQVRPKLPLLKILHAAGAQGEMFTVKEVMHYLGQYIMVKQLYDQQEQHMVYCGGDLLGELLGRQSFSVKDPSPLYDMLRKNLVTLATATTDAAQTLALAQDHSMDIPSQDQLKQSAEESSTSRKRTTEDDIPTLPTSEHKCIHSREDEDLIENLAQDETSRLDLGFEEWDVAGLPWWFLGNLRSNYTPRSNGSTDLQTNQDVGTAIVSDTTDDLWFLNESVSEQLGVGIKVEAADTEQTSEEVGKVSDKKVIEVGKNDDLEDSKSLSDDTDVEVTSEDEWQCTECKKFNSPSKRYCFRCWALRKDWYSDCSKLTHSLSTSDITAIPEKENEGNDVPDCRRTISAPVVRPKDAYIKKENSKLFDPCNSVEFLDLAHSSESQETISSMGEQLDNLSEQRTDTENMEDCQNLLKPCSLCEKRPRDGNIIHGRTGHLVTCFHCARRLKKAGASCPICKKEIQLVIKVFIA
Target sequence (Q00987 whole entry, looked up): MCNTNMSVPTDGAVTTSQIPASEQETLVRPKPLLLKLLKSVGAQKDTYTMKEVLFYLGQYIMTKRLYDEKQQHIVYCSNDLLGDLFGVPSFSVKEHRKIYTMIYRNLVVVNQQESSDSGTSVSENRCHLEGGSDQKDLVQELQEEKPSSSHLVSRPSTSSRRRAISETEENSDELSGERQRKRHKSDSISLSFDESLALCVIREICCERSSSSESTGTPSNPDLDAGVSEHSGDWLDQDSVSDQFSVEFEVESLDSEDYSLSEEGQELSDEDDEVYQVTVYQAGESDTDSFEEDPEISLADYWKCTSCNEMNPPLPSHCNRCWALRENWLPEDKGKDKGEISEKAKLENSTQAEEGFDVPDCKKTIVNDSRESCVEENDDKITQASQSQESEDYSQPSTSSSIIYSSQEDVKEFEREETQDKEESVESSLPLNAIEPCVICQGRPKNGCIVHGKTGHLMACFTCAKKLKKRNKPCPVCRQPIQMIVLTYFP
HIF-2a conf: HIF-2a inhibition, single concentration confirmation; shares compounds with HIF-2a inh; 786-0 RCC cells, HIF-2a luciferase reporter luminescence, overnight; inhibition, % at 18.8 µM; 1,800 compounds, 56% hits; AID 651580;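 active = mean inhibition across four replicates of at least 40 percent at the single tested concentration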
HIF-1a cs: counter-screen for HIF-2a inhibitors: HIF-1a inhibition in MiaPaCa-2 cells. shares compounds with HIF-2a inh. MiaPaCa-2 HIF-1a luciferase reporter, desferoxamine, overnight. inhibition, % at 18.8 µM. 1,800 compounds, 72% hits. AID 651589;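 active = mean inhibition of the reporter signal across four replicates at the single tested dose of 50% or more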
* = called active by the depositor; x = no result shown.

SMILES	KKLEB cytotox	HIF-2a inh	TWEAK Fn14 block	CF NFkB inh	TROY NFkB inh	Peg3 prom inh	CF NFkB conf	Mdm2 MdmX conf	HIF-2a conf	HIF-1a cs
COc1ccc(/C=C/C(=O)NC(=S)Nc2ccc(S(N)(=O)=O)cc2)cc1	12	12	-7	-16	3	5	x	x	x	x
Cc1cc(C)n2c(=O)[nH]nc2c1	-2	10	4	0	10	0	x	x	x	x
O=C(CN(c1ccc(F)cc1)S(=O)(=O)c1ccccc1)NC1CC2CCC1C2 (configuration not stated)	-5	7	16	18	6	19	x	x	x	x
CCCCN(c1ccccc1)c1ncnc(N)c1[N+](=O)[O-]	-15	15	83*	76*	36	12	93*	86*	x	x
N#C/C(=C/c1ccc(N2CCOCC2)o1)c1ccc(Cl)cc1	4	-231	35	-47	-25	-209	x	x	x	x
COCCN1CCN(C(=O)C2CCC(=O)N(Cc3ccccc3F)C2)CC1 (configuration not stated)	-13	12	4	20	5	-8	x	x	x	x
O=C1NC[C@H](Cc2ccccc2)N(C[C@H]2CCCN2C[C@H](Cc2ccccc2)N2C[C@H](Cc3ccccc3)N(CC3CCCCCC3)C(=O)C2=O)C1=O	-24	80*	31	56*	46	54*	20	x	2	105*
Nc1cc(=O)[nH]c(SCc2cccc3ccccc23)n1	-6	11	-9	-11	17	26	x	x	x	x
CCOC(=O)c1nc(S(C)(=O)=O)ncc1Cl	-4	46*	14	69*	21	105*	-14	x	-3	6
CCCCCc1ccc(S(=O)(=O)NCCc2ccncc2)cc1	-12	6	15	30	45	-7	x	x	x	x
Cc1csc(NC(=O)c2oc3ccccc3c2C)n1	-11	-124	44	-22	9	-264	x	x	x	x
O=C(CNC(=O)c1ccccc1Br)N/N=C/c1cccnc1	14	5	0	-11	-3	-8	x	x	x	x
COc1ccccc1NC(=O)N(C)C[C@@H]1OCc2cn(nn2)CCCC(=O)N([C@@H](C)CO)C[C@H]1C	18	5	-15	-7	2	-21	x	x	x	x
O=C1C=CC2C3C(=O)N(c4ccccc4)C(=O)C3C1N2Cc1ccccc1 (configuration not stated)	-17	86*	95*	80*	55*	102*	-178	x	98*	104*
Cc1onc(-c2c(F)cccc2Cl)c1C(=O)Nc1cc(S(=O)(=O)N2CCCCC2)ccc1O	-14	2	64*	56*	64*	42	48*	x	x	x
O=C(c1ccccc1-c1nc2ccccc2[nH]1)N1CCOCC1	1	18	-13	3	-9	15	x	x	x	x
C/C(=N\NC(=O)C1COc2ccccc2O1)c1ccc(C)o1 (configuration not stated)	-4	-7	3	4	1	2	x	x	x	x
Cc1nn(-c2ccccc2)c(Cl)c1C(=O)N1CCN(c2ncnc3c2cnn3-c2ccccc2)CC1	-17	12	106*	63*	85*	114*	73*	100*	x	x
O=C(NCCC1=CCCCC1)c1coc(=O)c(Br)c1	11	65*	92*	85*	9	81*	93*	x	-10	64*
O=C(c1ccc(S(=O)(=O)c2cccc(Cl)c2)c([N+](=O)[O-])c1)N1CCN(Cc2ccccc2)CC1	-39	28	84*	78*	33	33	-95	101*	x	x
CC(C)C(=O)NC(c1ccccc1)c1cc([N+](=O)[O-])c2cccnc2c1O (configuration not stated)	-13	17	24	11	-9	45	x	x	x	x
COc1ccc(-c2cc3c(=O)n(CC(=O)NCc4ccc(C)cc4)ncn3n2)cc1	-15	5	-13	54*	-22	-1	13	x	x	x
CCOc1ccc2nc(SCC(=O)c3ccc(O)cc3O)sc2c1	0	-63	1	58*	1	-72	45*	x	x	x
O=C(/C=C/c1ccc(Br)cc1)c1ccc(NC2=NCCCS2)cc1	-11	67*	59*	56*	-14	108*	-13	x	-27	107*
CC1(C)NC(=O)N(CCCCOc2ccc3c(c2)CCC3)C1=O	-2	-66	-5	-7	-19	-24	x	x	x	x
SMILES	KKLEB cytotox	HIF-2a inh	TWEAK Fn14 block	CF NFkB inh	TROY NFkB inh	Peg3 prom inh	CF NFkB conf	Mdm2 MdmX conf	HIF-2a conf	HIF-1a cs
CC(OC(=O)CNC(=O)c1sc2ccccc2c1Cl)C(=O)NC1(C#N)CCCCC1 (configuration not stated)	6	-2	-20	5	-5	-4	x	x	x	x
COc1cccc(N2CCN(c3nc(-c4ccccc4C)cc(=O)[nH]3)CC2)c1	-6	-53	21	67*	7	104*	39	x	x	x
Cc1ccc2[nH]cc(C(=O)CCl)c2c1	-19	16	-9	60*	-6	108*	86*	103*	x	x
O=C(NC1CCCCC1)C1CCN(C(=O)c2ccccc2Cl)CC1	1	9	13	7	-10	-24	x	x	x	x
CCOc1ccc(-n2c(C)c(C(C)=O)c3cc(O)ccc32)cc1	2	32	64*	57*	35	12	84*	x	x	x
Cc1c(Cl)cccc1NC(=O)CSc1nc2ncc(Cl)cc2[nH]1	-7	-12	6	62*	27	4	51*	x	x	x
CN(C)CCNc1ncnc2c1ncn2[C@H]1CN(Cc2ccccc2)C[C@@H](CO)O1	-5	1	-2	10	-1	-7	x	x	x	x
COc1ccc(-c2[nH]ncc2-c2ccc3c(c2)OCCO3)c(O)c1	-16	25	78*	89*	61*	27	102*	96*	x	x
Cc1cccc(S(=O)(=O)NCC2CCCO2)c1 (configuration not stated)	7	8	-10	-14	-1	-1	x	x	x	x
O=C(COc1ccc(Br)cc1)Nc1ccc(S(=O)(=O)Nc2ccccn2)cc1	6	23	14	-26	3	18	x	x	x	x
CC(=O)Nc1nc(C)c(-c2csc(Nc3cccc(C(C)=O)c3)n2)s1	-44	-10	23	81*	-15	49	82*	x	x	x
Cc1cccc(C)c1NS(=O)(=O)c1ccc(-c2cnc(C3CC3)o2)cc1	-31	47*	40	65*	46	19	73*	x	35	51*
